Changes are numbered by the printed parent chain; changes in the protein carry UniProt numbers. In all, about 16,000 sequences were measured (“ka relative to ugcaugu”: median about 0.0091, highest 2% from about 0.032 on). The list comes from a sample in which the highest values are over-represented; it also holds similar and randomly drawn sequences.
T1: RBFOX1 RRM (Homo sapiens, UniProt Q9NWB1 109-208)
T1 sequence: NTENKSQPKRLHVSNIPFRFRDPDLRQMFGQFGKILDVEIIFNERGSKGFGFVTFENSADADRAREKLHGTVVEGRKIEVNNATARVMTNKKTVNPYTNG

B1: CAGAAAA (DNA:RNA)
RNA: GGGAGACCGGAAUUCAGAUUGUCCCAGAAAAUUAAAUCCCGUCGUAGCCACCA
DNA 1: CAATCTGAATTCCGGTCTCCC
DNA 2: TGGTGGCTACGACGGGATT
B2: UGGGUAG (DNA:RNA)
RNA: B1 RNA with C25U, A26G, A28G, A29U, A31G
DNA 1: CAATCTGAATTCCGGTCTCCC
DNA 2: TGGTGGCTACGACGGGATT
B3: CCCAAGA (DNA:RNA)
RNA: B1 RNA with A26C, G27C, A30G
DNA 1: CAATCTGAATTCCGGTCTCCC
DNA 2: TGGTGGCTACGACGGGATT
B4: UCGCCGG (DNA:RNA)
RNA: B1 RNA with C25U, A26C, A28C, A29C, A30G, A31G
DNA 1: CAATCTGAATTCCGGTCTCCC
DNA 2: TGGTGGCTACGACGGGATT
B5: CUAGUGU (DNA:RNA)
RNA: B1 RNA with A26U, G27A, A28G, A29U, A30G, A31U
DNA 1: CAATCTGAATTCCGGTCTCCC
DNA 2: TGGTGGCTACGACGGGATT
B6: UGCUCCU (DNA:RNA)
RNA: GGGAGACCGGAAUUCAGAUUGUCCUGCUCCUUUAAAUCCCGUCGUAGCCACCA
DNA 1: CAATCTGAATTCCGGTCTCCC
DNA 2: TGGTGGCTACGACGGGATT
B7: GAUCGAC (DNA:RNA)
RNA: B1 RNA with C25G, G27U, A28C, A29G, A31C
DNA 1: CAATCTGAATTCCGGTCTCCC
DNA 2: TGGTGGCTACGACGGGATT
B8: GAGAGCC (DNA:RNA)
RNA: B1 RNA with C25G, A29G, A30C, A31C
DNA 1: CAATCTGAATTCCGGTCTCCC
DNA 2: TGGTGGCTACGACGGGATT
B9: GCAAUGU (DNA:RNA)
RNA: B1 RNA with C25G, A26C, G27A, A29U, A30G, A31U
DNA 1: CAATCTGAATTCCGGTCTCCC
DNA 2: TGGTGGCTACGACGGGATT
B10: GCAUGUU (DNA:RNA)
RNA: B6 RNA with U25G, G26C, C27A, C29G, C30U
DNA 1: CAATCTGAATTCCGGTCTCCC
DNA 2: TGGTGGCTACGACGGGATT
B11: ACGCAUC (DNA:RNA)
RNA: B1 RNA with C25A, A26C, A28C, A30U, A31C
DNA 1: CAATCTGAATTCCGGTCTCCC
DNA 2: TGGTGGCTACGACGGGATT
B12: CGCAUUG (DNA:RNA)
RNA: B1 RNA with A26G, G27C, A29U, A30U, A31G
DNA 1: CAATCTGAATTCCGGTCTCCC
DNA 2: TGGTGGCTACGACGGGATT
B13: CCCCGCA (DNA:RNA)
RNA: B1 RNA with A26C, G27C, A28C, A29G, A30C
DNA 1: CAATCTGAATTCCGGTCTCCC
DNA 2: TGGTGGCTACGACGGGATT
B14: CGCAUGU (DNA:RNA)
RNA: B6 RNA with U25C, U28A, C29U, C30G
DNA 1: CAATCTGAATTCCGGTCTCCC
DNA 2: TGGTGGCTACGACGGGATT
B15: ACGCAUA (DNA:RNA)
RNA: B1 RNA with C25A, A26C, A28C, A30U
DNA 1: CAATCTGAATTCCGGTCTCCC
DNA 2: TGGTGGCTACGACGGGATT
B16: GCCAUGU (DNA:RNA)
RNA: B6 RNA with U25G, G26C, U28A, C29U, C30G
DNA 1: CAATCTGAATTCCGGTCTCCC
DNA 2: TGGTGGCTACGACGGGATT
B17: ACGCAUG (DNA:RNA)
RNA: B1 RNA with C25A, A26C, A28C, A30U, A31G
DNA 1: CAATCTGAATTCCGGTCTCCC
DNA 2: TGGTGGCTACGACGGGATT
B18: GCAUUGU (DNA:RNA)
RNA: B6 RNA with U25G, G26C, C27A, C29U, C30G
DNA 1: CAATCTGAATTCCGGTCTCCC
DNA 2: TGGTGGCTACGACGGGATT
B19: CCGCAUG (DNA:RNA)
RNA: B1 RNA with A26C, A28C, A30U, A31G
DNA 1: CAATCTGAATTCCGGTCTCCC
DNA 2: TGGTGGCTACGACGGGATT
B20: GCAUAGU (DNA:RNA)
RNA: B6 RNA with U25G, G26C, C27A, C29A, C30G
DNA 1: CAATCTGAATTCCGGTCTCCC
DNA 2: TGGTGGCTACGACGGGATT
B21: UCCGUCU (DNA:RNA)
RNA: B6 RNA with G26C, U28G, C29U
DNA 1: CAATCTGAATTCCGGTCTCCC
DNA 2: TGGTGGCTACGACGGGATT
B22: GGCAGGC (DNA:RNA)
RNA: B6 RNA with U25G, U28A, C29G, C30G, U31C
DNA 1: CAATCTGAATTCCGGTCTCCC
DNA 2: TGGTGGCTACGACGGGATT
B23: AAGCGUG (DNA:RNA)
RNA: B1 RNA with C25A, A28C, A29G, A30U, A31G
DNA 1: CAATCTGAATTCCGGTCTCCC
DNA 2: TGGTGGCTACGACGGGATT
B24: UUGAUCA (DNA:RNA)
RNA: B1 RNA with C25U, A26U, A29U, A30C
DNA 1: CAATCTGAATTCCGGTCTCCC
DNA 2: TGGTGGCTACGACGGGATT
B25: GGGCUGG (DNA:RNA)
RNA: B1 RNA with C25G, A26G, A28C, A29U, A30G, A31G
DNA 1: CAATCTGAATTCCGGTCTCCC
DNA 2: TGGTGGCTACGACGGGATT
B26: AACCGCC (DNA:RNA)
RNA: B6 RNA with U25A, G26A, U28C, C29G, U31C
DNA 1: CAATCTGAATTCCGGTCTCCC
DNA 2: TGGTGGCTACGACGGGATT
B27: UCGCAUC (DNA:RNA)
RNA: B1 RNA with C25U, A26C, A28C, A30U, A31C
DNA 1: CAATCTGAATTCCGGTCTCCC
DNA 2: TGGTGGCTACGACGGGATT
B28: UCGCAUG (DNA:RNA)
RNA: B1 RNA with C25U, A26C, A28C, A30U, A31G
DNA 1: CAATCTGAATTCCGGTCTCCC
DNA 2: TGGTGGCTACGACGGGATT
B29: UCGCAUA (DNA:RNA)
RNA: B1 RNA with C25U, A26C, A28C, A30U
DNA 1: CAATCTGAATTCCGGTCTCCC
DNA 2: TGGTGGCTACGACGGGATT
B30: GUAAGUA (DNA:RNA)
RNA: B1 RNA with C25G, A26U, G27A, A29G, A30U
DNA 1: CAATCTGAATTCCGGTCTCCC
DNA 2: TGGTGGCTACGACGGGATT
B31: UCACAAA (DNA:RNA)
RNA: B1 RNA with C25U, A26C, G27A, A28C
DNA 1: CAATCTGAATTCCGGTCTCCC
DNA 2: TGGTGGCTACGACGGGATT

Each binder was assayed against T1, RBFOX1 RRM (assay: EMSA; HiTS-Eq, 1 nM pool, 10 min; buffer printed only for the single-RNA assays: 10 mM Tris pH 7.5, 150 mM NaCl, 3.4 mM EDTA, 0.001% NP-40, 30 C). Details: tags: His6 N-terminal (pET28a); label: 5' 32P.
Outline: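 Purified RbFox RRM (wild type or mutant) was equilibrated for 10 min in 50 µL with 1 nM of a 5′-radiolabelled pool of RNA with 7 randomized nucleotides, its flanks annealed to DNA oligonucleotides, across increasing protein concentrations. Free RNA was separated by 8% native PAGE, excised, reverse-transcribed, PCR-barcoded and sequenced on an Illumina HiSeq 2500. Relative association constants came from read-count changes of each variant against the control reaction, normalised to the cognate motif.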

Binder	binding signal
B1	0.000855 KA relative to UGCAUGU
B2	0.0258 KA relative to UGCAUGU
B3	0.00241 KA relative to UGCAUGU
B4	0.0169 KA relative to UGCAUGU
B5	0.0159 KA relative to UGCAUGU
B6	0.0145 KA relative to UGCAUGU
B7	0.0165 KA relative to UGCAUGU
B8	0.0145 KA relative to UGCAUGU
B9	0.01 KA relative to UGCAUGU
B10	0.635 KA relative to UGCAUGU
B11	0.00881 KA relative to UGCAUGU
B12	0.0131 KA relative to UGCAUGU
B13	0.0132 KA relative to UGCAUGU
B14	0.735 KA relative to UGCAUGU
B15	0.00394 KA relative to UGCAUGU
B16	0.0117 KA relative to UGCAUGU

Binder	binding signal
B17	0.697 KA relative to UGCAUGU
B18	0.0129 KA relative to UGCAUGU
B19	0.806 KA relative to UGCAUGU
B20	0.0104 KA relative to UGCAUGU
B21	0.0154 KA relative to UGCAUGU
B22	0.0103 KA relative to UGCAUGU
B23	0.0169 KA relative to UGCAUGU
B24	0.0152 KA relative to UGCAUGU
B25	0.0301 KA relative to UGCAUGU
B26	0.00718 KA relative to UGCAUGU
B27	0.0121 KA relative to UGCAUGU
B28	0.809 KA relative to UGCAUGU
B29	0.00838 KA relative to UGCAUGU
B30	0.00628 KA relative to UGCAUGU
B31	0.00202 KA relative to UGCAUGU

From paper PMC9911399, “Two distinct binding modes provide the RNA-binding protein RbFox with extraordinary sequence specificity”
